# Data as given in PubChem BioAssay (NCI).
# Several values for one entry are separate records, joined by “and”; a condition that tells them apart may be missing. Identical values can stand only once. Compounds without any hit were thinned out: in the full panel of roughly 83,000, 20% have a hit.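 Note: values are percent growth. 100 is the growth of untreated cells, values between 100 and 0 indicate rising inhibition; between -100 and 0 indicates cell death.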 Activity calls are given as the source filed them. Rule for the calls: active = growth percent below 10; inactive = the rest.
# Test system: TK-10 renal
# Assay: NCI-60 one-dose screen, 48 h (100 = growth as untreated, 0 = no growth, -100 = all killed)
# Settings: 10 µM unless noted
row,Compound,growth
1,COc1ccc(OC)c(N(CN2C(=O)CCC2C(=O)O)C(C)=O)c1 (centres undefined),78.2% [100 µM] (inactive) and 103% [100 µM] (inactive)
2,O=C1c2ccccc2-c2c1c1ccccc1c(=O)n2-c1cccnc1,59.8% [100 µM] (inactive) and -34% [100 µM] (active)
3,Cc1ccc(C)c(NC(=O)/C(=N\N)C(c2cnc3ccc([N+](=O)[O-])cc3n2)[N+](=O)[O-])c1 (centres undefined),146% [100 µM] (inactive) and 18.1% [100 µM] (inactive)
4,Cc1ccc(/C=N/Nc2nc3ccccc3s2)s1,14.8% [100 µM] (inactive) and 8.44% [100 µM] (active)
5,COc1ccc2nc(NC(=O)/C(C#N)=C/c3ccccc3)sc2c1,52.5% [100 µM] (inactive) and -23.1% [100 µM] (active)
6,COC(=O)C(=O)C(C(=O)C(=O)Nc1ccccc1OC)c1nc2ccc([N+](=O)[O-])cc2[nH]c1=O (centres undefined),121% [100 µM] (inactive) and 68% [100 µM] (inactive)
7,COc1ccc(-c2coc3c4c(ccc3c2=O)OCO4)cc1OC,54.4% [100 µM] (inactive) and 6.05% [100 µM] (active)
8,CC(C)(C)c1cc(C2COC(=O)COCCOCC(=O)OCCOCCO2)cc(C(C)(C)C)c1O (centres undefined),-69.6% [100 µM] (active) and -100% [100 µM] (active)
9,Cc1ccc(F)cc1NC(=O)O/N=C(\Cl)C(C)C,65.6% [100 µM] (inactive) and 72.9% [100 µM] (inactive)
10,CC(=O)c1ccc(NC(=O)/C(CC(=O)/C=C/c2ccccc2)=N/NC(N)=S)cc1,125% [100 µM] (inactive) and 43.7% [100 µM] (inactive)
11,N#Cc1nc(-c2cccc(-c3nc(C#N)c(N)o3)n2)oc1N,96.3% [100 µM] (inactive) and 84.9% [100 µM] (inactive)
12,COC(=O)/C=C\C(C#N)(C#N)N=Cc1ccsc1,-98.5% [100 µM] (active) and -84.4% [100 µM] (active)
13,CC1(C)S[C@H](CN)N[C@H]1C(=O)OC(c1ccccc1)c1ccccc1,49% [100 µM] (inactive) and -32.5% [100 µM] (active)
14,Cc1ccc2c(/C=C/c3ccc(N(C)C)cc3)ccc(C(C)C)cc1-2,104% [100 µM] (inactive) and -33% [100 µM] (active)
15,COc1cc2c(cc1C1COc3cc4occc4cc3C1=O)OCO2 (centres undefined),88.2% [100 µM] (inactive) and 80.4% [100 µM] (inactive)
16,Clc1ccc(C2C3COc4ccccc4C3=NN2c2ccccc2)cc1 (centres undefined),77% [100 µM] (inactive) and 31.3% [100 µM] (inactive)
17,CCCCC1C(=O)N(c2ccc(S(=O)(=O)Nc3ccccn3)cc2)N(c2ccc(O)c(C(=O)O)c2)C1=O (centres undefined),102% [100 µM] (inactive) and 94.2% [100 µM] (inactive)
18,CC(C)O/N=C/c1cc(NC(=S)OC(C)C)ccc1Cl,53.5% [100 µM] (inactive) and 36.1% [100 µM] (inactive)
19,C/C(O)=C/c1nc2sc(C)c(C)c2c(=O)s1,50.2% [100 µM] (inactive) and 46.7% [100 µM] (inactive)
20,C=CCNC1=C2C[C@@H](C)C[C@@H](OC)[C@@H](OC(=O)CCCN)[C@H](C)/C=C(\C)[C@@H](OC(N)=O)[C@H](OC)/C=C\C=C(/C)C(=O)NC(=CC1=O)C2=O,-57.4% [100 µM] (active) and -99.4% [100 µM] (active)

row,Compound,growth
1,Cc1ccc(OCC2OC(n3cnc4nc(N)nc(Cl)c43)CC2Oc2ccc(C)cc2)cc1 (centres undefined),104% [100 µM] (inactive) and -84.6% [100 µM] (active)
2,O=C1CC(c2ccccc2)NCCCCN2CC(CN1)C(C(O)c1ccccc1)C2=O (centres undefined),97.8% [100 µM] (inactive) and 88.7% [100 µM] (inactive)
3,COC(=O)C(=O)C(C(=O)C(=O)Nc1nc2ccc(C)cc2s1)c1nc2ccc([N+](=O)[O-])cc2[nH]c1=O (centres undefined),115% [100 µM] (inactive) and 75.4% [100 µM] (inactive)
4,COC(=O)C(Cc1nc2ccccc2[nH]c1=O)C(=O)C(=O)Nc1cc(C(F)(F)F)ccc1Cl (centres undefined),-90.1% [100 µM] (active) and 0.262% [100 µM] (active)
5,O[C@H]1[C@H](O)[C@@H](Cn2nnc(-c3ccccc3)c2-c2ccccc2)OCO[C@@H]1Cn1nnc(-c2ccccc2)c1-c1ccccc1,-89.7% [100 µM] (active)
6,C[C@]12CC[C@@H]3c4ccc(OS(N)(=O)=O)cc4CC[C@H]3[C@@H]1CCC2=O,31.9% [100 µM] (inactive) and 68.9% [100 µM] (inactive)
7,CCO/C=N\C1=C(C#N)SC2=N/C(=C\c3ccc(OC)cc3)C(=O)N21,92.7% [100 µM] (inactive) and 103% [100 µM] (inactive)
8,Cc1ccc2c(sc(-c3ccc4c(c3)sc(-c3ccc5c(c3)sc(-c3ccc(N(C)C)cc3)[n+]5C)[n+]4C)[n+]2C)c1S(=O)(=O)O (tested in a mixture with another compound),106% [100 µM] (inactive) and 47.3% [100 µM] (inactive)
9,CC1C2(C)OC(=N)C(C#N)(C(c3cccc([N+](=O)[O-])c3)O2)C1(C#N)C#N (centres undefined),108% [100 µM] (inactive)
10,C[C@@H]1C[C@](O)([C@@H](C)Cl)C(=O)O[C@@H]2CCN3CC=C(COC(=O)[C@]1(C)O)[C@H]23,66.6% [100 µM] (inactive) and 88% [100 µM] (inactive)
11,CC(=O)C1=C(C)N2C(=NC3=C(CCc4ccccc43)C2c2ccc(Cl)cc2)S1 (centres undefined),72.8% [100 µM] (inactive) and 35.4% [100 µM] (inactive)
12,CC(C)/C(Cl)=N/OC(=O)Nc1cccc(C(F)(F)F)c1,-100% [100 µM] (active)
13,COC(=O)C(C(=O)C(=O)NC1Nc2ccc(C)cc2S1)c1nc2ccc(Cl)cc2[nH]c1=O (centres undefined),113% [100 µM] (inactive) and 71.4% [100 µM] (inactive)
14,O=C(Nc1cccc(NC(=O)C(=O)C2CCC3=C(Sc4ccccc4N3)C2=O)n1)C(=O)C1CCC2=C(Sc3ccccc3N2)C1=O (centres undefined),103% [100 µM] (inactive) and 15.7% [100 µM] (inactive)
15,CSc1nc(Br)nc2ncn(C3CC(Oc4ccc(C)cc4)C(COc4ccc(C)cc4)O3)c12 (centres undefined),111% [100 µM] (inactive) and -100% [100 µM] (active)
16,O=C1NC(N/N=C\c2ccccc2)=N/C1=C/c1ccc(Cl)cc1,-70.8% [100 µM] (active) and 57.9% [100 µM] (inactive)
17,CNC(=S)/C(=N\Nc1nc[nH]c1C(N)=O)C(N)=S,5.27% [100 µM] (active) and 4.34% [100 µM] (active)
18,COc1ccc(/C=c2\[nH]c3nc(=O)c(N4CCOCC4)c(N)n3c2=O)cc1,72% [100 µM] (inactive) and 6.01% [100 µM] (active)
19,COC(=O)C(=O)C(C(=O)C(=O)Nc1ccccc1C(C)=O)c1nc2ccc(C(=O)c3ccccc3)cc2[nH]c1=O (centres undefined),114% [100 µM] (inactive) and 17.9% [100 µM] (inactive)
